From PubChem BioAssay (NCATS) come the findings set out here.

Molecules are shown by their SMILES. Records with an inconclusive call do not appear. Values without a mark were called inactive. Calls of active or inactive are those of the source. The call rests on the fitted dose curve; in most records, active means well fitted cell-killing curve with a large enough effect; inconclusive means small, poorly fitted or top-dose-only effect, or effect the other way; inactive means flat fitted curve, though single readings scatter.
On the % scale 0 is the no-effect control and ±100 the full control effect; potency means the concentration at half of the fitted maximal effect.

The test relates to HeLa. The experiment in a line: Primary qHTS to identify gynecologic anti-cancer compounds using libraries of approved drugs and bioactive compounds (AID 1345084). Further: nearly all actives have a fitted effect of over 55% in size. The conditions noted are these: Gynecologic cancer cell panel viability, ATPlite luminescence, 48 h; series mostly up to 57.5 µM; activity change, negative = cytotoxicity: at the top concentration. From the text:
National Center for Advancing Translational Sciences [NCATS] Assay Overview: Chemotherapeutic drug responses vary from cancer to cancer and from patient to patient. These variations could be caused by a number of factors including patient genomic background, tumor mutations, tumor heterogeneity, and aspects of drug treatment. Chemotherapeutic drug resistance is also a common issue and can lead to ineffective treatment and patient death. Here we have profiled the cell killing effects of thousands of compounds to characterize the responses in three gynecological cancers, identify cancer-selective compounds, and understand the diversity of responses to these compounds from pan-cancer suppressors to single cell line selective compounds. In this assay, we screened a 7,914 compound drug library that included approved drug and bioactive compounds in six ovarian, three cervical, and […] placental cancer cell lines using the ATPlite assay for cell viability. […] The cervical cancer cell lines included HeLa, Ca Ski, and C-33 A. The placental cancer cell lines included JEG-3. HEK 293T cells were used as the control cell line to determine the selectivity index. ATPlite is a luminescence based assay reliant on the conversion of a luciferase substrate to light in the presence of ATP. As a cytotoxic compound will suppress growth and decrease the number of cells, the concentration of ATP will decrease, and less light signal will be detected in the well.
Assay Protocol Summary: 1,000 cells in 4 uL of media were dispensed into white, solid bottom 1536-well plates using a Multidrop Combi (Thermo Scientific). The Assay plates were incubated for 16 hours at 37 C with 5% CO2 in assay plates, followed by the addition of 23 nL of DMSO or drug dissolved in DMSO. Each compound was assayed in five concentrations (0.092, 0.46, 2.3, 11.5, and 57.5 uM), using the automated Wako 1536 Pin Tool workstation and incubated at 37 C with 5% CO2 48 hours. 4 uL of ATPlite, the ATP monitoring reagent, was then added to the each well of the assay plates using the Multidrop Combi reagent dispenser followed by incubation for 15 minutes at room temperature. The resulting luminescence was measured using the ViewLux plate reader.
On the technique in general: Quantitative high-throughput screening tests each substance at several concentrations.
Take `O=C(O)CCn1c2c(c3ccccc31)C[C@H](NS(=O)(=O)c1ccc(F)cc1)CC2`: the Potency entry is “inactive”.

With `Cc1oc(=O)oc1CN1CCN(c2cc3c(cc2F)c(=O)c(C(=O)O)c2n3C(C)S2)CC1` (stereo not given), the “activity change, negative = cytotoxicity” value was 2.3%.

With `C[C@@H]1C[C@H]2[C@@H]3CCC4=CC(=O)C=C[C@]4(C)[C@@]3(Cl)[C@@H](O)C[C@]2(C)[C@@]1(OC(=O)c1ccco1)C(=O)CCl`, the “activity change, negative = cytotoxicity” value was -10.7%.

As to `CC(C)OC(=O)OCOP(=O)(CO[C@H](C)Cn1cnc2c(N)ncnc21)OCOC(=O)OC(C)C`, the “activity change, negative = cytotoxicity” value was -0.0184%.

As to `NS(=O)(=O)c1cc2c(cc1Cl)NC(C(Cl)Cl)NS2(=O)=O` (stereo not given), the “activity change, negative = cytotoxicity” value is 2.46%.

Consider `Oc1c(Cl)cc(Cl)c2cccnc12`, for which the “activity change, negative = cytotoxicity” value is -13%.

`CC(=O)CC(c1ccccc1)c1c(O)c2ccccc2oc1=O` (stereo not given): the “activity change, negative = cytotoxicity” value is 4.21%.

For `N[C@@H](C(=O)N[C@@H]1C(=O)N2C(C(=O)O)=C(Cl)CS[C@H]12)c1ccccc1`, the activity change, negative = cytotoxicity is 2.57% [at 11.6 µM].

On to `CCn1cc(C(=O)O)c(=O)c2cc(F)c(N3CCNCC3)cc21`, for which the “activity change, negative = cytotoxicity” value was 4.83%.

For `NC(=O)c1cccnc1`, the “activity change, negative = cytotoxicity” value was -1.5%.

Take `O=c1cc(O)c(Cl)c[nH]1`: the “activity change, negative = cytotoxicity” value was -1.05%.

On to `S=P(N1CC1)(N1CC1)N1CC1`, for which the “activity change, negative = cytotoxicity” value is -11.6% [at 116 µM].

In the case of `CS(=O)(=O)c1ccc([C@@H](O)[C@@H](CO)NC(=O)C(Cl)Cl)cc1`, the “activity change, negative = cytotoxicity” value was 16.5%.

In the case of `COc1ccccc1OCC(O)COC(N)=O` (stereo not given), the “activity change, negative = cytotoxicity” value was -1.05%.

On to `CCCN[C@H]1CCc2nc(N)sc2C1`, for which the “activity change, negative = cytotoxicity” value was 6.04%.

Consider `COC(c1ccccc1)(c1ccccc1)[C@H](Oc1nc(C)cc(C)n1)C(=O)O`, for which the “activity change, negative = cytotoxicity” value was -4.97%.

Turning to `COc1ncnc(NS(=O)(=O)c2ccc(N)cc2)c1OC`, the “activity change, negative = cytotoxicity” value was 13.7%.

Consider `CCN(C)C(=O)Oc1cccc([C@H](C)N(C)C)c1`, for which the “activity change, negative = cytotoxicity” value is -0.617%.

As to `CCC(=O)O[C@]1(C(=O)CCl)[C@@H](C)C[C@H]2[C@@H]3CCC4=CC(=O)C=C[C@]4(C)[C@@]3(F)[C@@H](O)C[C@@]21C`, the “activity change, negative = cytotoxicity” value is -5.15%.

Regarding `COc1nc(N)nc2c1ncn2[C@@H]1O[C@H](CO)[C@@H](O)[C@@H]1O`, the “activity change, negative = cytotoxicity” value is -4.39%.

As for `Nc1nc(F)nc2c1ncn2[C@@H]1O[C@H](CO)[C@@H](O)[C@@H]1O`, the Potency result was “inactive”.

Turning to `COc1cc(NS(=O)(=O)c2ccc(N)cc2)nc(OC)n1`, the “activity change, negative = cytotoxicity” value is 12.1%.

For the compound `COc1cc([C@@H]2c3cc4c(cc3[C@H](O)[C@H]3COC(=O)[C@H]23)OCO4)cc(OC)c1OC`, the Potency is 100 nM (active).

Consider `CN(C)CCc1c[nH]c2ccc(C[C@H]3COC(=O)N3)cc12`, for which the Potency result is “inactive”.

As for `Nc1[nH]c(=O)ncc1F`, the “activity change, negative = cytotoxicity” value was 7.9%.

For the compound `CCOC(=O)[C@H](CCc1ccccc1)N[C@H]1CS[C@H](c2cccs2)CN(CC(=O)O)C1=O`, the “activity change, negative = cytotoxicity” value was -0.277%.

With `Nc1ccc(S(=O)(=O)Nc2ccccn2)cc1`, the “activity change, negative = cytotoxicity” value is 7.38%.

As for `CCOCC(O)COc1ccc(NC(=O)CC[S+](C)C)cc1` (stereo not given), the “activity change, negative = cytotoxicity” value was 7.63%.

On to `CC1=CC(=O)c2ccccc2C1=O`, for which the “activity change, negative = cytotoxicity” value was -3.37%.

With `CC(C)(C)NC(=O)[C@H]1CC[C@H]2[C@@H]3CC[C@H]4NC(=O)C=C[C@]4(C)[C@H]3CC[C@]12C`, the “activity change, negative = cytotoxicity” value is -1.83%.

With `CC(C)(C#N)c1cc(Cn2cncn2)cc(C(C)(C)C#N)c1`, the “activity change, negative = cytotoxicity” value was 12.2%.

Consider `CN1CCCC(n2nc(Cc3ccc(Cl)cc3)c3ccccc3c2=O)CC1` (stereo not given), for which the “activity change, negative = cytotoxicity” value is -3.65%.

`O=C(O)c1cc(=O)[nH]c(=O)[nH]1`: the “activity change, negative = cytotoxicity” value was -3.23%.

Consider `CCn1cc(C(=O)O)c(=O)c2cc(F)c(N3CCN(C)CC3)cc21`, for which the “activity change, negative = cytotoxicity” value was 21.2% [at 25.3 µM].

Consider `Cc1nnc(NS(=O)(=O)c2ccc(N)cc2)s1`, for which the “activity change, negative = cytotoxicity” value was -0.968%.

For the compound `CN(CCOc1ccc(CC2SC(=O)NC2=O)cc1)c1ccccn1` (stereo not given), the “activity change, negative = cytotoxicity” value is 6.45%.

For the compound `CCC(C)(C)c1ccc(CC(C)CN2C[C@@H](C)O[C@@H](C)C2)cc1` (stereo not given in full), the “activity change, negative = cytotoxicity” value is 5.57%.

As for `COc1c(N2CCNC(C)C2)c(F)cc2c(=O)c(C(=O)O)cn(C3CC3)c12` (stereo not given), the “activity change, negative = cytotoxicity” value was -1.92%.

On to `O=NN(CCCl)C(=O)NC1CCCCC1`, for which the “activity change, negative = cytotoxicity” value was -1.07%.

On to `O=C(O)CSCC(=O)NC1CCSC1=O` (stereo not given), for which the “activity change, negative = cytotoxicity” value is 13.5%.
